Only some compounds are listed: those with a hit (about 3.7% of all), similar ones and a draw of the others.
BJeLR viability: BJeLR cell viability loss; BJeLR (HRASV12) viability, CellTiter-Glo ATP luminescence, 48 h; inhibition, % (no concentration beside the values); actives 0.17% (n = 300,000); in the data active = inhibition above about 50%; inconclusive = no clear call, values can overlap the other calls
Bead autofluor: flagged as autofluorescent in microsphere protease counterscreen | actives 3.1% (n = 360,000) | compound autofluorescence counterscreen, microsphere flow cytometry; active compounds read high | fluorescence intensity (test concentration not listed); in the data active = fluorescence intensity above about 16000; inconclusive = no clear call, values can overlap the other calls
BoNT A protease: BoNT A light chain protease inhibition. multiplex microsphere protease substrate cleavage, flow cytometry. inhibition, % at 10 µM. actives 0.17% (n = 360,000); note: plate controls were buffer without enzyme for full effect and enzyme alone for no effect
BH1578 lux ind: quorum light induction in luxS cqsA deficient V. cholerae | V. cholerae BH1578 lux reporter, luminescence, 6 h | activation, % at 18.7 µM | actives 0.16% (n = 350,000) | AID 588436; in the data active = activation mostly above about 9.7%, no sharp cut-off; inconclusive = no clear call, values can overlap the other calls; inactive = mostly below about 3.7%
Anthrax LF prot: inhibitors of Bacillus anthracis lethal factor protease; P15917; multiplex microsphere protease cleavage assay, LF; inhibition, % at 10 µM; actives 0.12% (n = 360,000); AID 588501; note: plate controls were buffer without enzyme for full effect and enzyme alone for no effect
Target sequence (P15917 whole entry, looked up): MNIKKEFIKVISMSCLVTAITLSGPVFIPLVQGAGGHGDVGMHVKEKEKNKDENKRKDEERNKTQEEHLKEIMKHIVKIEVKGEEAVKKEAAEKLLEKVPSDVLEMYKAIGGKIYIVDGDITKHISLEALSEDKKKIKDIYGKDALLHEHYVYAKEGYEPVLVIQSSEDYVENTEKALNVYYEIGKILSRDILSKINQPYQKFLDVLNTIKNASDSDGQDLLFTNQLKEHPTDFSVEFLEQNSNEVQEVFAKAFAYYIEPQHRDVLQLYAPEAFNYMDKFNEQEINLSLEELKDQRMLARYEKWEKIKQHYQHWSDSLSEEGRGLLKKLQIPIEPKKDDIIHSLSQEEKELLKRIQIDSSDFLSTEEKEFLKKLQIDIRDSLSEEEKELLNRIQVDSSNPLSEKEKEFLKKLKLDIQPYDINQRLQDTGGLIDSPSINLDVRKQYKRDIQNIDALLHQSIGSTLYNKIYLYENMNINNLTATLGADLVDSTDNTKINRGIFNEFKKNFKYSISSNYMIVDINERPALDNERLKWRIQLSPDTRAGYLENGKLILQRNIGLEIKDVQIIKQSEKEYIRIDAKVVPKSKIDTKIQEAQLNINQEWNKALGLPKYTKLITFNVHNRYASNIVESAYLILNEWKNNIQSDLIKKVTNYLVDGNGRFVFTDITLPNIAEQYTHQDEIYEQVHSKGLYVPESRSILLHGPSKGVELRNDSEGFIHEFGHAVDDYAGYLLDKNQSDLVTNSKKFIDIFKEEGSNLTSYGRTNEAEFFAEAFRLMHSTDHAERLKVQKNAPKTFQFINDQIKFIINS
BoNT-F LC inh: inhibitors of Botulinum neurotoxin F light chain protease; Multiplex microsphere protease cleavage assay, flow cytometry; inhibition, % at 10 µM; actives 0.22% (n = 360,000); AID 588497; in the data active = inhibition above about 35%, passing the limit was not always enough; inconclusive = no clear call, values can overlap the other calls; note: plate controls were buffer without enzyme for full effect and enzyme alone for no effect
* marks the source's active call; other numbers are inactive results; i = inactive; ? = inconclusive; / = no result shown. Cut-off read from the data, not from the text of the source, unless noted: active = inhibition above about 30%; inconclusive = no clear call, values can overlap the other calls; inactive = below that.

SMILES	BJeLR viability	Bead autofluor	BoNT A protease	BH1578 lux ind	Anthrax LF prot	BoNT-F LC inh
Fc1cccc(Cc2c(-c3ccccc3)nc3c(Cl)cc(C(F)(F)F)cn23)c1	/	7362	0	/	2	-8
Cc1ccn2c(C(=O)N/N=C\c3cccs3)c(C)nc2c1	6	21815*	2	-2	2	0
COc1ccc(-c2nnn(CC(=O)N(Cc3cccs3)C(C)C(=O)NCCC(C)C)n2)cc1OC (stereo not drawn)	-2	3527	0	i	-6	4
C=CCc1ccccc1OCC(O)CN1CCN(c2ccc(OC)cc2)CC1 (stereo not drawn)	4	23665*	?	i	-5	-7
CCOC(=O)CSc1nc2ccc(NC(=O)CSc3nnnn3Cc3ccccc3)cc2s1	2	20885*	-2	-3	-4	-3
COc1ccc(C(CCN(Cc2ccc(OC)c(OC)c2)C(C)=O)c2ccccc2)cc1 (stereo not drawn)	8	2285	0	2	-3	2
CCN(CC)c1ccc2c(cc1=O)[C@@H](NC)CCc1cc(OC)c(OC)c(OC)c1-2	56*	3621	1	-6	-6	-14
O=C1NC[C@@H](CCCCN2CCN(Cc3ccccc3)C(=O)C2=O)N(CCC2CCCCC2)C1=O	/	4232	-1	/	1	-2
CCOc1ccc(-c2nnn(CC(=O)NCc3ccco3)n2)cc1	-7	19976*	?	-2	-2	-2
COc1ccc(-c2ccccc2)cc1NC(=O)[C@@H]1O[C@H](CO)[C@H](O)[C@H](O)[C@H]1O	/	3879	0	0	-5	5
COC(=O)c1cc(C(=O)OC)cc(N2C(=O)CC(NNC(=O)c3ccc(C)cc3)C2=O)c1 (stereo not drawn)	-3	2657	0	0	0	-8
Cn1c(=O)c(NCCc2ccccc2)c2c3c(cccc31)C(=O)c1ccccc1-2	0	9014	47*	/	47*	41*
COc1ccc(C(=O)N2CCCC2)cc1S(=O)(=O)N1CCOCC1	-3	20709*	0	i	2	-2
C/C(N)=C(/C#N)C(=O)COC(=O)COc1ccc(Cl)cc1C	-3	21745*	0	3	-3	2
COCCn1c(SCC(=O)Nc2sc(C)c(C)c2C#N)nnc1-c1ccc(OC)cc1	-10	22774*	-1	i	-2	1
Cc1cccc(NC(=O)/C=C/c2ccc([N+](=O)[O-])s2)c1	83*	2160	1	0	-1	-6
COC(=O)c1cnn(-c2ccc(F)cc2F)c1/C=N/NC(=S)NC(C)(C)C	-10	3848	-4	0	52*	?
CCn1c(=O)cc(SCC(=O)NCCCN2CCN(c3ccccc3F)CC2)c2ccccc21	7	20693*	-1	i	-2	-1
CC(C)C[C@H]1CNC(=O)C(=O)N1C[C@H]1CCCN1C[C@H](CC(C)C)N1C[C@H](CC(C)C)N(CCc2ccccc2)C(=O)C1=O	/	6170	0	/	-4	-7
COc1cccc(-c2c(NC(=O)c3ccco3)n(-c3ccc(C)cc3)nc(C)c2=O)c1	/	16965*	-1	-6	-2	-3
Cc1cn([C@H]2C[C@H](O)[C@@H](CNS(=O)(=O)N3CCCC3)O2)c(=O)[nH]c1=O	/	3586	0	0	2	-3
CN1C(=O)[C@H]2[C@@H](c3ccc(C(F)(F)F)cc3)N[C@]3(CCCN(Cc4ccc(C(F)(F)F)cc4)C3=O)[C@H]2C1=O	/	3765	0	i	-8	-8
CCN(CC)c1c2c(c(C#N)c3nc4ccccc4n13)CCC2	5	16264*	-1	i	-3	-1
O=C(NCCCN1CCCC1=O)NC1CCCCC1	-6	4023	0	3	2	-6
Cc1ccc(F)c(S(=O)(=O)NC(=O)C2(C)CCN2C(=O)c2ccc(C(F)(F)F)nc2C)c1 (stereo not drawn)	/	2874	0	0	-7	4
SMILES	BJeLR viability	Bead autofluor	BoNT A protease	BH1578 lux ind	Anthrax LF prot	BoNT-F LC inh
Cc1ccc(C(=O)Nn2c(O)c(C=C3N=c4ccccc4=N3)sc2=S)cc1	4	6339	78*	i	69*	64*
N#Cc1ccsc1NC(=O)c1ccccn1	-4	22222*	2	-1	2	3
O=C(Nc1cc(Cl)cc(Cl)c1)C1CCC(=O)N1Cc1ccccc1Cl (stereo not drawn)	3	21909*	3	-6	-6	2
CC(C)C(OC(=O)c1ccco1)C(=O)NC1CCCC1 (stereo not drawn)	-5	5241	2	0	-1	9
Cc1ccc(NC(=O)Cc2nnc(SCC(=O)c3ccc(Br)cc3)n2C)cc1Cl	4	/	/	/	/	/
CSc1nnc(-c2cccs2)n1-c1ccccc1	2	20664*	8	0	1	9
Cc1nn(CC(=O)Nc2ccc3c(c2)nc(CCN2CCCCC2)n3C)c(=O)c2ccccc12	5	20530*	-1	0	-1	-1
CC1(C)OC(=O)C2=C(C[C@@H](CCc3ccccc3)O[C@H]2C2CCCC2)O1	/	6060	0	/	4	7
CN1OC[C@@H]2CN(C(=S)NCCc3ccccc3)[C@H](c3ccc(N4CCCCC4)cc3)C[C@@H]21	/	8876	-1	/	-3	5
CC(C)C(=O)Nc1cccc(C(=O)Nc2ccccc2C(=O)O)c1	-4	20875*	0	i	-2	-1
CCN(CC)C(=O)CSc1nnc(CCN)o1	/	23987*	-2	0	-2	-2
CC(C)CC1NC(=O)N(CC(=O)Nc2ccc3c(c2)CCC3)C1=O (stereo not drawn)	0	4377	0	0	1	3
COc1ccc(CNCCc2ccccc2)cc1OCC(N)=O	-6	20991*	4	-1	0	3
CCOC(=O)COc1c(Cl)cc(C2NC(=S)NC(c3ccccc3)=C2C(C)=O)cc1OC (stereo not drawn)	4	2497	0	0	0	1
CC1CCN(S(=O)(=O)c2ccc(NC(=O)c3ccco3)cc2)CC1	2	4090	0	0	0	-7
COc1cc(/C=C/C(=O)/C=C(O)/C=C/c2ccc(O)c(OC)c2)ccc1O	/	4422	32*	i	10	-1
CC(=O)Nc1cccc(NC(=O)CSc2nnc3ccccn23)c1	/	3630	0	i	-11	1
CCCC(=O)N1CCCC1(C)C(=O)Nc1ccc(OC(F)F)cc1 (stereo not drawn)	/	3651	0	-5	-5	-3
O=C(COC(=O)CCN1C(=O)/C(=C\C=C\c2ccccc2)SC1=S)Nc1cc(F)ccc1F	3	4972	42*	-1	20	11
CCC(=O)N(CC)c1nc(-c2ccc(OC)cc2)cs1	3	23376*	-1	-7	-3	-1
COc1ccc(CCC(=O)O)c(C(CC(=O)O)C(=O)O)c1OS(=O)(=O)c1ccc(C)cc1 (stereo not drawn)	/	3717	0	i	1	1
CCOC(=O)N1CCN(C(=O)CN(c2cccc(C)c2)S(=O)(=O)c2ccc(C)cc2)CC1	3	5574	0	i	-6	-2
Cc1cc(C)n(CCCNC(=O)c2ccc(S(=O)(=O)NCc3ccco3)cc2)n1	11	21580*	?	1	-2	0
CC(C)(C)S(=O)N1Cc2cc(C(=O)N3CCc4ccccc4C3)nc(-c3cccc(-c4cccnc4)c3)c2[C@@H]1CCO (stereo partly drawn)	/	5867	0	/	1	-21
COc1ccccc1C(=O)Nc1ccnn1C1CCN(C)CC1	-6	5064	1	0	0	-1

Source: PubChem
